Unmarked numbers belong to inactive results. No rule for the calls is given here.
Assay: Counterscreen for Identifying a Potential Treatment of Ataxia-Telangiectasia: SAR for Probe
Settings: cell-free AlphaLISA pKAP1 detection artifact counterscreen; series mostly up to 154 µM; activity change: at the top concentration
Text: NIH Chemical Genomics Center [NCGC] NIH Molecular Libraries Probe Centers Network [MLPCN] MLPCN Grant: MH089030-01 Assay Submitter (PI): Wei Zheng and Yosef Shiloh Ataxia-telangiectasia (A-T) is a devastating and progressive disease for which, there is no cure. Although A-T is a multisystem disease, it is stereotyped characterized by its neurological symptoms such as truncal ataxia, due to cerebellar cortical degeneration of the Purkinje and granule cells. Other symptoms of A-T are telangiectasias (dilated blood vessels), primary immunodeficiency, marked sensitivity to ionizing radiation (IR), chromosomal instability and predisposition to cancer. The underlying genetic cause of A-T is null mutations in the ATM (A-T mutated) gene. ATM is a nuclear serine/threonine kinase that functions as a master regulator of the cellular responses to double strand breaks (DSBs) in the DNA. Upon activation by DSBs, ATM phosphorylates a plethora of downstream targets, including KAP-1 on Ser82452. […] To screen for small molecules that will compensate for the loss of ATM in cells derived from A-T patients, we monitored KAP-1 phosphorylation as a readout for ATM-like activity using an AlphaLISA assay.
qHTS Assay Protocol: 1. […] Readout, EnVision, EnVision plate reader. […] EnVision protocol for 1536-well AlphaScreen read (30ms excitation, 100ms read), about 10 min/plate. […]

SMILES | activity change
CC(=O)c1c(O)c(C)c(O)c(Cc2c(O)c3c(c(C(=O)/C=C/c4ccccc4)c2O)OC(C)(C)C=C3)c1O | 13.5%
